Laboratory results as given in PubChem BioAssay (Tox21).
Where “and” joins values, the source holds several entries; their conditions need not be identical. Identical values can stand only once. Results filed as inconclusive are left out. Calls of active or inactive are those of the source. Unless noted, calls follow the shape of the dose curve; as a rule, active = well fitted curve in the direction sought with a large enough effect in the repeat runs; inconclusive = weak or mixed curves; inactive = no such curve, though single readings can be large; an effect the other way counts as inactive or inconclusive.

How the values were obtained:
[1] = qHTS assay to identify small molecule antagonists of the estrogen related receptor (ERR) signaling pathway from Tox21 library - cell viability counter screen (AID 1224834); also: nearly all actives have a fitted effect of over 30% in size; also: potency is read from the fitted curve at half-maximal effect
Outline: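 ERR reporter cells were plated 6 h before compound addition, then exposed to test compounds in DMSO for 17.5 h at 37 C. Viability was read as CellTiter-Fluor fluorescence after a 30-minute incubation at 37 C.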

[2] = biological target: Luciferin 4-monooxygenase (Photinus pyralis) (UniProt P08659); assay: qHTS assay to identify small molecule inhibitors of firefly luciferase (AID 1224835); also: nearly all actives have a fitted effect of over 25% in size
Outline: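 Quantitative HTS format; KM concentrations of both substrates. Purified P. pyralis FLuc activity quantified from luminescence images.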

[3] = qHTS assay to identify small molecule agonists of the constitutive androstane receptor (CAR) signaling pathway - cell viability counter screen (AID 1224836); also: nearly all actives have a fitted effect of over 45% in size; also: potency is read from the fitted curve at half-maximal effect
Outline: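 Compound titrations (15 concentrations) went onto HepG2-CYP2B6-hCAR cells 4 h after seeding, alongside PK11195 at a final 0.75 uM; a 23 h, 37 C/5% CO2 incubation preceded CellTiter-Fluor viability measurement.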

[4] = qHTS assay to identify small molecule antagonists of the constitutive androstane receptor (CAR) signaling pathway - cell viability counter screen (AID 1224837); also: nearly all actives have a fitted effect of over 45% in size; also: potency is read from the fitted curve at half-maximal effect
Outline: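 HepG2 cells stably expressing hCAR and a CYP2B6-2.2kb reporter were plated and pre-incubated 4 hr at 37 C/5% CO2, then given compounds at 15 concentrations plus 50 nM CITCO (final). After 23 hr, viability was read by CellTiter-Fluor fluorescence.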

[5] = qHTS assay to identify small molecule antagonists of the estrogen related receptor signaling pathway with the pleiotropic PPARgamma coactivator (PGC) from Tox21 10K library - cell viability counter screen (AID 1224840; active = well fitted cell-killing curve with a large enough effect in the repeat runs, not every such curve was filed as active; also: nearly all actives have a fitted effect of over 40% in size; also: potency is read from the fitted curve at half-maximal effect)
Outline: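 PGC/ERR cells were seeded at 2,000 cells/well and left 6 hours at 37 C/5% CO2 before pin-tool addition of compounds in DMSO. After 17.5 hours at 37 C, CellTiter-Fluor was added and fluorescence read 30 minutes later.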

[6] = qHTS assay to identify small molecule agonists of the hypoxia (HIF-1) signaling pathway - cell viability counter screen (AID 1224844; calls by dose curve; also: nearly all actives have a fitted effect of over 50% in size; also: potency is read from the fitted curve at half-maximal effect)
Outline: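 HRE-bla ME-180 cells in medium with 0.5% dialyzed FBS were preincubated 5 hrs at 37C, exposed to compounds for 17 hrs, then viability was read as CellTiter-Glo luminescence after 30 min at room temperature, in the reporter wells.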

[7] = qHTS assay to identify small molecule agonists of H2AX (AID 1224845; active = well fitted activation curve with a large enough effect in the signal ratio in the repeat runs, not every such curve was filed as active; the % refers to the signal ratio; also: potency is read from the fitted curve at half-maximal effect)
Outline: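 Wild-type CHO-K1 cells plated overnight, then exposed 3 hr at 37C to compounds at 15 concentrations (0.76% DMSO). Lysed, then HTRF anti-pH2AX(S139)-cryptate/anti-H2AX-d2 detection after 24 hr at room temperature; emissions 665 and 620 nm.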

[8] = qHTS assay to identify small molecule agonists of the hypoxia (HIF-1) signaling pathway (AID 1224846; active = well fitted activation curve with a large enough effect in the signal ratio in the repeat runs, not every such curve was filed as active; the % refers to the signal ratio)
Outline: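 HRE-bla ME-180 cells (beta-lactamase reporter under hypoxia response element) were plated at 2,000 cells/well in medium with 0.5% dialyzed FBS, rested 5 hrs, then given compounds in DMSO for 17 hrs at 37C, 5% CO2. Reporter induction was read with CCF4-AM FRET substrate.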

[9] = qHTS assay to identify small molecule agonists of H2AX - cell viability counter screen (AID 1224847; calls by dose curve; also: nearly all actives have a fitted effect of over 30% in size; also: potency is read from the fitted curve at half-maximal effect)
Outline: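 Read-out: CellTiter-Glo luminescence, 30 min RT. Cells: wild-type CHO-K1, 1000/well, 10% FBS, plated overnight at 37C. Treatment: 15 concentrations, 3 hr, 37C, 0.76% DMSO.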

[10] = qHTS RealTime-Glo MT Cell Viability Assay in HepG2 cells - 24 hour (AID 1224867); also: nearly all actives have a fitted effect of over 50% in size; also: potency is read from the fitted curve at half-maximal effect
Outline: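 Compound treatment began 5 h after plating HepG2 cells (600/well) with NanoLuc luciferase and prosubstrate. Plates stayed at 37 C for 40 h; luminescence was captured at six time points, 0 h through 40 h.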

[11] = qHTS RealTime-Glo MT Cell Viability Assay in HEK293 cells - 32 hour (AID 1224868); also: nearly all actives have a fitted effect of over 50% in size; also: potency is read from the fitted curve at half-maximal effect
Outline: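 Quantitative high-throughput screen of the Tox21 10K library in HEK293: cells and RealTime-Glo reagents plated together, compound added at 5 h, luminescence monitored through 40 h at 37 C.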

[12] = A CellTox Green Cytotoxicity Assay to monitor cytotoxicity in HEK293 cells - 0 hour (AID 1224869); also: nearly all actives have a fitted effect of over 50% in size
Outline: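 HEK293 cells premixed with CellTox Green dye were seeded at 600 cells/well and left 5 h at 37 C/5% CO2 before pin transfer of 23 nL compound in DMSO. Fluorescence from dye bound to dead-cell DNA was read during 40 h treatment.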

[13] = qHTS RealTime-Glo MT Cell Viability Assay in HepG2 cells - 40 hour (AID 1224870); also: nearly all actives have a fitted effect of over 50% in size
Outline: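 HepG2 cells mixed with RealTime-Glo MT reagents (NanoLuc plus cell-permeant prosubstrate) were seeded at 600 cells/well, incubated 5 h at 37 C/5% CO2, then pinned with compounds in DMSO; nonlytic luminescence tracked viability during 40 h treatment.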

[14] = biological target: Thyrotropin receptor (Homo sapiens) (UniProt P16473); assay: qHTS assay to identify small molecule agonists of the thyroid stimulating hormone receptor (TSHR) signaling pathway (AID 1224843; calls by dose curve; also: nearly all actives have a fitted effect of over 45% in size; also: potency is read from the fitted curve at half-maximal effect)
Outline: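 Cell line HEK293 with TSHR; density 800/well. Exposure 30 min RT. Readout HTRF cAMP (cAMP-d2/anti-cAMP-cryptate), 1 h RT before reading.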

[15] = biological target: Nuclear receptor subfamily 1 group I member 3 (Homo sapiens) (UniProt Q14994); assay: qHTS assay to identify small molecule antagonists of the constitutive androstane receptor (CAR) signaling pathway (AID 1224838); also: nearly all actives have a fitted effect of over 40% in size
Outline: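 HepG2 cells stably co-transfected with hCAR and a CYP2B6-2.2kb luciferase reporter were seeded 4 h before compound addition at 15 concentrations. Cells were stimulated with 50 nM CITCO (final) for 24 h at 37 C; luciferase luminescence was then read.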

[16] = qHTS assay to identify small molecule agonists of the estrogen related receptor signaling pathway with the pleiotropic PPARgamma coactivator (PGC) from Tox21 10K library (AID 1224842); also: nearly all actives have a fitted effect of over 15% in size
Outline: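 PGC/ERR reporter cells (NTP line) were seeded 2,000 per well, rested 6 h at 37 C/5% CO2, then pin-dosed with compounds in DMSO for 18 h at 37 C; luciferase read by One-Glo luminescence after 30 min at room temperature.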

[17] = qHTS assay to identify small molecule antagonists of the estrogen related receptor (ERR) signaling pathway from Tox21 library (AID 1224848); also: nearly all actives have a fitted effect of over 50% in size; also: potency is read from the fitted curve at half-maximal effect
Outline: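 Screening used an ERR reporter line supplied by NTP, exposed for 18 h at 37 C to library compounds delivered in DMSO. Signal was luciferase luminescence developed with ONE-Glo at room temperature for 30 min.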

[18] = qHTS assay to identify small molecule agonists of the estrogen related receptor (ERR) signaling pathway from Tox21 library (AID 1224849; calls by dose curve; also: nearly all actives have a fitted effect of over 15% in size); conditions: ERR reporter cell line, ONE-Glo luciferase, 18 h; at 92.4 µM (top of the series) unless noted
Outline: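 ERR reporter cell line (NTP) seeded, rested 6 h at 37 C/5% CO2, then pinned with Tox21 compounds in DMSO. After 18 h at 37 C, ONE-Glo luciferase luminescence was read following 30 min at room temperature.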

[19] = qHTS assay to identify small molecule antagonists of the estrogen related receptor signaling pathway with the pleiotropic PPARgamma coactivator (PGC) from Tox21 10K library (AID 1224841; call rule not given here; also: potency is read from the fitted curve at half-maximal effect)
Outline: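 PGC/ERR reporter cells were seeded at 2,000 cells/well and held 6 hours at 37 C/5% CO2 before pin-tool addition of compounds in DMSO. After 18 hours at 37 C, One-Glo was added and luminescence read after 30 minutes at room temperature.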

[20] = biological target: Nuclear receptor subfamily 1 group I member 3 (Homo sapiens) (UniProt Q14994); assay: qHTS assay to identify small molecule agonists of the constitutive androstane receptor (CAR) signaling pathway (AID 1224839); also: nearly all actives have a fitted effect of over 15% in size; also: potency is read from the fitted curve at half-maximal effect;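 as to activation: HepG2 cells stably carrying human CAR and a CYP2B6 luciferase reporter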
Outline: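 In this screen, CAR-driven CYP2B6 promoter activity is measured by luminescence in HepG2-CYP2B6-hCAR cells after 24 h with test compounds and 0.75 uM PK11195 (final concentration).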
% is scaled to controls: 0 for no effect and ±100 for the full control effect.

Sequence of Luciferin 4-monooxygenase (Photinus pyralis) (P08659 whole entry, looked up): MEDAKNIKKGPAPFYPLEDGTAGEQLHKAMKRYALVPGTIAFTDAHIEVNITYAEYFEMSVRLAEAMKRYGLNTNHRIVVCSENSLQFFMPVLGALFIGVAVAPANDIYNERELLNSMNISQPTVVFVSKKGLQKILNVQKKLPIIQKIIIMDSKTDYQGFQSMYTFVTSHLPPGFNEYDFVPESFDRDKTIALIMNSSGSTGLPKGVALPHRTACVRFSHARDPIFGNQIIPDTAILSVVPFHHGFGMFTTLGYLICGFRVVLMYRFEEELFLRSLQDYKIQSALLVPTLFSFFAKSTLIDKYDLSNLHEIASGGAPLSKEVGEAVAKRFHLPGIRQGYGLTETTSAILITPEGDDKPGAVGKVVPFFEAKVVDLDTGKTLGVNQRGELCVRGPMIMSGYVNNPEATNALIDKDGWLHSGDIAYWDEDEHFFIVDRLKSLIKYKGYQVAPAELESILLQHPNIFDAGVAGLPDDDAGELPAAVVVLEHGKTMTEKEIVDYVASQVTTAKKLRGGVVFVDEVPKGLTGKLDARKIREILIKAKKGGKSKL
Sequence of Nuclear receptor subfamily 1 group I member 3 (Homo sapiens) (Q14994 whole entry, looked up): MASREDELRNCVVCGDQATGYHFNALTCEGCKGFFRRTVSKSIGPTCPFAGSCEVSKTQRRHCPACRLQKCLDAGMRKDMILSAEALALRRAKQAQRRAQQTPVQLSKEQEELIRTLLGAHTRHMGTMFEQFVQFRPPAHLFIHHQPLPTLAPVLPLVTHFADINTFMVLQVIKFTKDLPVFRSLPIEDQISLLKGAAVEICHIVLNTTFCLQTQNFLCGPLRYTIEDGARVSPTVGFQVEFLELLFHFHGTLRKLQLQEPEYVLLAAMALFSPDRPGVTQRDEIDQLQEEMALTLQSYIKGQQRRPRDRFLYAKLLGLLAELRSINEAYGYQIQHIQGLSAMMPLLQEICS
Sequence of Thyrotropin receptor (Homo sapiens) (P16473 whole entry, looked up): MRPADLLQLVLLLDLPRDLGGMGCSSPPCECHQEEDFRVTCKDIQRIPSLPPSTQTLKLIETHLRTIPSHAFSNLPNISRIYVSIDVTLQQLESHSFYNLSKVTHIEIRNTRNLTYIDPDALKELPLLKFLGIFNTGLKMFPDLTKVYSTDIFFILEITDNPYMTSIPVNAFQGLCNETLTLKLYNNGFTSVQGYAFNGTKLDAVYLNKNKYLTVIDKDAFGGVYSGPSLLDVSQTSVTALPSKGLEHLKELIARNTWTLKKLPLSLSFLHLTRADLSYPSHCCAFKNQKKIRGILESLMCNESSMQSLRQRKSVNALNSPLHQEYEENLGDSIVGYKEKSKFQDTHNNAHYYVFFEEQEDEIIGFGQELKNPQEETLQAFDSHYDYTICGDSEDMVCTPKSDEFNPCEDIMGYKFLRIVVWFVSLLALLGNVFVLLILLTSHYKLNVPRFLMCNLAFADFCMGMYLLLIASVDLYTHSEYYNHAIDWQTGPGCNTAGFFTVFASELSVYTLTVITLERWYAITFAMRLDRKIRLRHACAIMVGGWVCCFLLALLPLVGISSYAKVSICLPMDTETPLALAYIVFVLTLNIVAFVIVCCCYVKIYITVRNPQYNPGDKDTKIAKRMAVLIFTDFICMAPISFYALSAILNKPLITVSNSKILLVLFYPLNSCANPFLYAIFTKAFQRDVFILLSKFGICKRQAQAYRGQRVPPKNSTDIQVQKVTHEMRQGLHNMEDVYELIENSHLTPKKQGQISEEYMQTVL

N#Cc1ccc(N(CC(N)=O)CC(F)(F)F)cc1C(F)(F)F
inactive: Potency [1] | Potency [2] | Potency [3] | Potency [4] | Potency [5] | Potency [6] | Potency [7] | Potency [8] | Potency [9] | Potency [10] | Potency [11] | Potency [12] | Potency [13]

O=C(O)CCCCCCNC1c2ccccc2CCc2ccccc21
inactive: Potency [1] | Potency [2] | Potency [3] | Potency [4] | Potency [5] | Potency [14] | Potency [6] | Potency [7] | Potency [8] | Potency [9] | Potency [11] | Potency [12]

NC(=O)C(Cl)Cl
inactive: Potency [1] | Potency [2] | Potency [3] | Potency [4] | Potency [5] | Potency [6] | Potency [7] | Potency [8] | Potency [9] | Potency [10] | Potency [11] | Potency [12] | Potency [13]

Oc1cc(Cl)cc(Cl)c1
inactive: Potency [1] | Potency [2] | Potency [3] | Potency [4] | Potency [15] | Potency [5] | Potency [16] | Potency [6] | Potency [7] | Potency [8] | activity change, positive = activation [18] -48.8% | Potency [10] | Potency [12] | Potency [13]
active: Potency [9] 90.7 µM | Potency [17] 61.8 µM

CNC(=O)Oc1cc(C)cc(C(C)C)c1
inactive: Potency [1] | Potency [2] | Potency [3] | Potency [4] | Potency [15] | Potency [5] | Potency [19] | Potency [16] | Potency [6] | Potency [7] | Potency [8] | Potency [17] | activity change, positive = activation [18] 10.3% | Potency [10] | Potency [11] | Potency [12] | Potency [13]

COC(=O)c1ccccc1S(=O)(=O)NC(=O)Nc1nc(C)nc(OC)n1
inactive: Potency [1] | Potency [2] | Potency [3] | Potency [4] | Potency [5] | Potency [14] | Potency [6] | Potency [7] | Potency [8] | Potency [9] | Potency [10] | Potency [11] | Potency [12]

O=S1OCC2C(CO1)C1(Cl)C(Cl)=C(Cl)C2(Cl)C1(Cl)Cl (stereo not given)
inactive: Potency [2] | Potency [3] | Potency [4] | Potency [15] | Potency [12] | Potency [13]
active: Potency [1] 54.5 µM | Potency [20] 30.7 µM and 17.2 µM | Potency [6] 48.9 µM | Potency [7] 89.9 µM and 101 µM | Potency [9] 101 µM and 89.7 µM | Potency [11] 21.9 µM and 38.9 µM

Cc1nn(-c2cc(NS(C)(=O)=O)c(Cl)cc2Cl)c(=O)n1C(F)F
inactive: Potency [1] | Potency [2] | Potency [3] | Potency [4] | Potency [5] | Potency [19] | Potency [16] | Potency [6] | Potency [7] | Potency [8] | Potency [9] | Potency [17] | activity change, positive = activation [18] -8.62% | Potency [10] | Potency [11] | Potency [12] | Potency [13]

N#CSCc1ccccc1
inactive: Potency [1] | Potency [2] | Potency [3] | Potency [4] | Potency [20] | Potency [14] | Potency [6] | Potency [7] | Potency [8] | Potency [9] | Potency [11] | Potency [12]

C=CC(=C)C
inactive: Potency [1] | Potency [2] | Potency [3] | Potency [4] | Potency [5] | Potency [14] | Potency [6] | Potency [7] | Potency [8] | Potency [9] | Potency [10] | Potency [11] | Potency [12]

CNC(C)(C)Cc1ccccc1
inactive: Potency [1] | Potency [2] | Potency [3] | Potency [4] | Potency [15] | Potency [5] | Potency [14] | Potency [6] | Potency [7] | Potency [8] | Potency [9] | Potency [10] | Potency [12] | Potency [13]

Fc1ccc(C(OCCN2CCN(CCCc3ccccc3)CC2)c2ccc(F)cc2)cc1
active: Potency [1] 26.6 µM | Potency [3] 21.1 µM | Potency [4] 21.1 µM | Potency [5] 26.6 µM | Potency [19] 11.9 µM | Potency [6] 16.9 µM | Potency [9] 55.2 µM | Potency [17] 6.68 µM | Potency [10] 23.9 µM | Potency [11] 9.52 µM
inactive: Potency [2] | Potency [20] | Potency [16] | Potency [14] | activity change, positive = activation [18] -58.9% [at 42.5 µM] | Potency [12]

CCCCC(CC)COC(=O)OOC(C)(C)C (stereo not given)
inactive: Potency [1] | Potency [2] | Potency [3] | Potency [4] | Potency [15] | Potency [20] | Potency [5] | Potency [6] | Potency [7] | Potency [8] | Potency [9] | Potency [10] | Potency [11] | Potency [12]

ClC1=C(Cl)[C@]2(Cl)[C@@H]3[C@H]4C[C@H]([C@@H]5O[C@H]45)[C@@H]3[C@@]1(Cl)C2(Cl)Cl
active: Potency [14] 4.32 µM
inactive: Potency [1] | Potency [2] | Potency [3] | Potency [4] | Potency [5] | Potency [16] | Potency [6] | Potency [7] | Potency [8] | Potency [9] | activity change, positive = activation [18] -25% | Potency [10] | Potency [11] | Potency [12] | Potency [13]

CCC1(CC)C(=O)N=C(O)NC1=O
inactive: Potency [1] | Potency [2] | Potency [3] | Potency [4] | Potency [15] | Potency [20] | Potency [5] | Potency [6] | Potency [7] | Potency [8] | Potency [9] | Potency [10] | Potency [11] | Potency [12]

COCCC#N
inactive: Potency [1] | Potency [2] | Potency [3] | Potency [4] | Potency [5] | Potency [14] | Potency [6] | Potency [7] | Potency [8] | Potency [9] | Potency [10] | Potency [12] | Potency [13]
